81 molecules from paper PMC4336329 (PLoS ONE, 2015) can be followed below.

The structures appear in SMILES notation. About 14,000 (4.5%) of roughly 310,000 compounds showed an effect of 50% or more. Effects have a minus sign here. The list comes from a sample in which strong results are over-represented; it also holds similar structures and randomly drawn compounds.
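Note: peak tail current of the secondary pulse compared with the same well before compound.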

Sequence of human ether-à-go-go-related gene (hERG) potassium channel (Q12809 whole entry, looked up): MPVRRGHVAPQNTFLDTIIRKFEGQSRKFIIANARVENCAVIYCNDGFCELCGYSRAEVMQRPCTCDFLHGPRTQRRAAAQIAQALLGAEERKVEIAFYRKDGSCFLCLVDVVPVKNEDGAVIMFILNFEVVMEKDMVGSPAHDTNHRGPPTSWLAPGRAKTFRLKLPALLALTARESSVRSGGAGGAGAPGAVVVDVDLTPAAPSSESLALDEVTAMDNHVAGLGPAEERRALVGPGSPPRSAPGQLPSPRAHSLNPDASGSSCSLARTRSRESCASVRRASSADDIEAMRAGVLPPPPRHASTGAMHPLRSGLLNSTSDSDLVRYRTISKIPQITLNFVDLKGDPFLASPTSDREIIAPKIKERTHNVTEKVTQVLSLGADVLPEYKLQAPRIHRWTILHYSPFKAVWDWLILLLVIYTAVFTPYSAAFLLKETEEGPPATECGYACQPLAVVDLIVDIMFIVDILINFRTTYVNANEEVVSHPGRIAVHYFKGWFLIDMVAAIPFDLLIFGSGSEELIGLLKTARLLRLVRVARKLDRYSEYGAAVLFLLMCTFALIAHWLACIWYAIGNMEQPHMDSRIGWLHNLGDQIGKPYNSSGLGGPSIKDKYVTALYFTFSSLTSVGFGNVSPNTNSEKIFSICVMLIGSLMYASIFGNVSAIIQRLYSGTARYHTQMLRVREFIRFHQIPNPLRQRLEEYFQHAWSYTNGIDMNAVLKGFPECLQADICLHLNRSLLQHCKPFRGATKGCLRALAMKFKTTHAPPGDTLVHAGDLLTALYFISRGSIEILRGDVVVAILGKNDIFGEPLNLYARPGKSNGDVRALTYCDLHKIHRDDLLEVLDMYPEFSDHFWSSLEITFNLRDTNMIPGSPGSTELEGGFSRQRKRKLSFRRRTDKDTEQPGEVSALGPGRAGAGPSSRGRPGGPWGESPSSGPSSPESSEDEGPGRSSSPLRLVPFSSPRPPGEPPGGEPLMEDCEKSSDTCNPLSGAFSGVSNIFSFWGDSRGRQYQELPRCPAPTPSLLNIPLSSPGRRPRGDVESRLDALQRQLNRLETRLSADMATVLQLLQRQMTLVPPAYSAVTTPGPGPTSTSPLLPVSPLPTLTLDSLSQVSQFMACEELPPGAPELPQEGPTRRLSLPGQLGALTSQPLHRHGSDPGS

This experiment concerns the target human ether-à-go-go-related gene (hERG) potassium channel (human, UniProt Q12809). Description: primary screen, population patch clamp on CHO cells stably expressing hERG; higher = less effect of the substance.
Regarding `COc1cc(OC)cc(C(=O)NCCOc2ccccc2)c1`, the “hERG current change (%, negative = inhibition) at 10uM” value is -17.6%. For `O=C(Nc1ccccc1)OCC1CCCN2CCCCC12` (stereo not drawn), the “hERG current change (%, negative = inhibition) at 10uM” value is given as -39.4%. Take `O=C(O)c1ccc(Oc2ccc(S(=O)(=O)c3ccc(C(=O)O)c(C(=O)O)c3)cc2)cc1`: the “hERG current change (%, negative = inhibition) at 10uM” value is 9.42%.

Regarding `CCOc1cc(NC(=O)c2ccccn2)c(OCC)cc1NC(=O)c1ccc(C)cc1`, the “hERG current change (%, negative = inhibition) at 10uM” value is -13.7%. Regarding `O=C(Nc1cccc(S(=O)(=O)N2CCOCC2)c1)c1ccccc1[N+](=O)[O-]`, the “hERG current change (%, negative = inhibition) at 10uM” value came to 0.195%. The value for `COc1ccc(N2CCN(C(=O)c3ccc(C)cc3)CC2)c([N+](=O)[O-])c1` was -62.9%; that for `Cc1c(CCOC(=O)CC23CC4CC(CC(C4)C2)C3)sc[n+]1Cc1ccccc1.[Cl-]` was -42.1%. The value for `Cc1ccc(NC(=O)c2cccs2)cc1NC(=O)c1cccc(F)c1` was 5.36%; that for `CCS(=O)(=O)N1CCN(Cc2nc3ccccc3c(=O)[nH]2)CC1` was -12.9%.

For `Cc1nnc(SCC(=O)N2CCN(S(=O)(=O)c3ccc(Cl)cc3)CC2)n(N)c1=O`, the “hERG current change (%, negative = inhibition) at 10uM” value is -19%. The value for `C=CCn1c(O)c(C(CC)=NCc2ccc3c(c2)OCO3)c(=O)[nH]c1=O` was 3.09%; that for `COC(=O)[C@@]1(Cc2ccc(F)cc2)[C@H]2c3cc(C(=O)N4CCCC4)n(CCO)c3C[C@H]2CN1C(=O)c1ccccc1` was -51.4%.

For the molecule `O=C(Cn1c(=O)c2cccn2c2ccccc21)NCCCN1CCCCC1`, the “hERG current change (%, negative = inhibition) at 10uM” value is listed as 3.5%.

As for `Cc1ccc(S(=O)(=O)N2[C@@H](c3ccc(Cl)cc3)C(C(=O)O)=CC[C@H]2c2ccc(Cl)c(Cl)c2)cc1`, the “hERG current change (%, negative = inhibition) at 10uM” value worked out at 11.1%.

As for `CCOc1ccccc1C(=O)N1CCC(C(=O)c2ccc(F)cc2)CC1`, the “hERG current change (%, negative = inhibition) at 10uM” value is listed as -25.2%.

On to `COC(=O)c1cc(S(=O)(=O)NCC2CCN(Cc3ccc(F)cc3)CC2)c[nH]1`, for which the “hERG current change (%, negative = inhibition) at 10uM” value is on record as -57%. In the case of `CCN1CCN(CCCNC(=O)c2ccc3c(Cl)c4c(nc3c2)CCCC4)CC1`, the “hERG current change (%, negative = inhibition) at 10uM” value is listed as -46.8%. Consider `CCOc1cccc(=O)c2c(C)n(CC3CCCO3)c(C)c12` (stereo not drawn), for which the “hERG current change (%, negative = inhibition) at 10uM” value amounted to -2.39%. On to `O=C(Nc1cc(S(=O)(=O)N2CCOCC2)ccc1N1CCOCC1)c1cn2ccccc2n1`, for which the “hERG current change (%, negative = inhibition) at 10uM” value is listed as -52.3%. The value for `CN(c1ccccc1)c1nc(N2CCCC2)nc(-n2ccnc2)n1` was -19.5%; that for `CNCC(O)CN(c1ccccc1)c1ccccc1` (stereo not drawn) was -39.8%. On to `O=c1c(Cc2ccc(Cl)cc2Cl)c(O)ccn1CC(F)(F)F`, for which the “hERG current change (%, negative = inhibition) at 10uM” value is given as 12.7%.

`CCOc1ccc(NC(=O)CN(C)CC(=O)Nc2cccc(Cl)c2C)cc1OCC`: the “hERG current change (%, negative = inhibition) at 10uM” value is recorded as -10.4%.

As to `CCC(OCC(O)CN1CCN(CCN2C(=O)c3cccc4cccc(c34)C2=O)CC1)c1ccccc1.Cl` (stereo not drawn), the “hERG current change (%, negative = inhibition) at 10uM” value is recorded as -58.4%. The value for `CCOc1cc(/C=C\[N+](=O)[O-])ccc1OCC(=O)N1CCOCC1` was -50.5%.

With `COc1ccc(OC)c2[nH]c(=O)c(CCNC(=O)C(=O)c3c(C)[nH]c4ccccc34)cc12`, the “hERG current change (%, negative = inhibition) at 10uM” value was -1.04%. The value for `Cc1ccc2oc(=O)c3cnn(CC(=O)N(CCCN4CCOCC4)Cc4ccco4)c3c2c1` was -57.5%; that for `CC#C[C@@H](CC)c1ccc2ccn(C)c2c1` was -4.51%.

Turning to `CC(C)(C)NC(=O)CSc1ncccc1-c1nc2ccccc2[nH]1`, the “hERG current change (%, negative = inhibition) at 10uM” value was -4.73%. `Cc1cc(C)nc(SC2c3cccc4cccc(c34)C2NS(=O)(=O)c2ccccc2)n1` (stereo not drawn): the “hERG current change (%, negative = inhibition) at 10uM” value is given as -4.8%. The same measure for `Cc1oc(-c2ccccc2Cl)nc1CN1CCCCC1CO` (stereo not drawn): -20.5%; for `CCc1noc(C)c1C(=O)Nc1nc(-c2cccs2)cs1`: -57%.

As for `O=C(C1=C[C@@H](C2CCCCC2)C[C@@H](OCc2ccc(CO)cc2)O1)N1CCOCC1`, the “hERG current change (%, negative = inhibition) at 10uM” value was determined as -23.9%. Take `CCOC(=O)C1(CCOC)CCN(C(=O)Cc2ccc3ccccc3c2)CC1`: the “hERG current change (%, negative = inhibition) at 10uM” value turned out to be -0.72%. Consider `CN(C)C1=NCCN1CCC1CCCC1`, for which the “hERG current change (%, negative = inhibition) at 10uM” value is 1.87%. In the case of `Cn1cc(CN2CCC(n3nccc3NC(=O)CCCc3ccccc3)CC2)cn1`, the “hERG current change (%, negative = inhibition) at 10uM” value was 5.95%. The value for `Cc1ccc2c(CN3CCN(CCO)CC3)cc(=O)oc2c1` was -74.9%. With `O=C(CSc1ccc(Cl)cc1)NNC(=O)c1cccnc1`, the “hERG current change (%, negative = inhibition) at 10uM” value was -21%. Take `COc1ccc(CN2C3CCCC2CC(NC(=O)c2cccc(F)c2)C3)cc1` (stereo not drawn): the “hERG current change (%, negative = inhibition) at 10uM” value is -82%. For `COc1ccc(S(=O)(=O)N2CCCCCC2)cc1C(=O)OCC(=O)NC(C)(C)C`, the “hERG current change (%, negative = inhibition) at 10uM” value is listed as -17.5%. The value for `Cc1cc2cc(CNC(=S)NC3CCCCC3)ccc2n1C` was 13.8%. Consider `CCC1CCCCN1C(=O)c1cc2c(=O)n3cccc(C)c3nc2s1` (stereo not drawn), for which the “hERG current change (%, negative = inhibition) at 10uM” value was found to be 4.01%. With `CCN(CC)CCNC(=O)C1c2ccccc2C(=O)N(C)C1c1cn(C)c2ccccc12` (stereo not drawn), the “hERG current change (%, negative = inhibition) at 10uM” value is -19.5%. `O=C(COc1ccccc1)NC1CCSc2ccccc21` (stereo not drawn): the “hERG current change (%, negative = inhibition) at 10uM” value was 0.0355%. Turning to `Cc1ccc(C(=O)N2CCN(c3ccccc3)CC2)cc1S(=O)(=O)N1CCCC1`, the “hERG current change (%, negative = inhibition) at 10uM” value was -31.2%.

For the molecule `Cc1nn(Cc2ccccc2Cl)c2sc(C(=O)OC3CCCC3=O)cc12` (stereo not drawn), the “hERG current change (%, negative = inhibition) at 10uM” value is given as -4.19%. Consider `O=S(=O)(/N=C(/NS(=O)(=O)c1ccccc1)c1ccccc1)c1ccccc1`, for which the “hERG current change (%, negative = inhibition) at 10uM” value is 20%. With `N#CC1=C(c2ccc(-c3ccccc3)cc2)COC1=O`, the “hERG current change (%, negative = inhibition) at 10uM” value was -15.1%. Take `O=C(c1ccccc1)N1CCN(C(=O)c2ccccc2)C1c1ccccc1`: the “hERG current change (%, negative = inhibition) at 10uM” value was 4.53%. Regarding `CCCSCCCNC(=O)CN1C(=O)COc2ccc(S(=O)(=O)N3CCCC3)cc21`, the “hERG current change (%, negative = inhibition) at 10uM” value came out at 2.87%.

Turning to `COc1cc(C(=O)COC(=O)C2CCN(c3ccc(C(F)(F)F)cn3)CC2)ccc1OC(F)F`, the “hERG current change (%, negative = inhibition) at 10uM” value is reported as -59.1%. On to `Cc1cccc2cc(CN(Cc3ccco3)C(=O)NC3CCCCC3)c(=O)[nH]c12`, for which the “hERG current change (%, negative = inhibition) at 10uM” value is reported as -38.9%. In the case of `O=C(Nc1cccc(NC(=O)C2CC2)n1)C1CC1`, the “hERG current change (%, negative = inhibition) at 10uM” value turned out to be -6.67%. The same measure for `O=S1(=O)C=CC(Nc2cccc(Cl)c2)C1` (stereo not drawn): 16.7%; for `O=C(Nc1ncccc1O)c1ccc2c(c1)OCO2`: 3.08%; for `COc1cccc(-c2nc(NCC3CCCO3)c3ccccc3n2)c1O` (stereo not drawn): -21.2%. In the case of `Cc1cccc(CN2CCC(Oc3ccc(C(=O)N4CCCCC4)cc3)CC2)c1`, the “hERG current change (%, negative = inhibition) at 10uM” value came out at -21.9%. For `CCN1CCN(c2ccc(S(=O)(=O)N3CCOCC3)cc2NC(=O)/C=C/c2ccc(OC)c(OC)c2)CC1`, the “hERG current change (%, negative = inhibition) at 10uM” value is 10.4%. Consider `COc1cccc(/C=C2\SC(=S)N(CCC(=O)NCCc3ccc(O)cc3)C2=O)c1`, for which the “hERG current change (%, negative = inhibition) at 10uM” value was 3.18%. The value for `COCCn1c(SCC(=O)NCc2ccc3c(c2)OCO3)nc2ccccc2c1=O` was -42.4%. In the case of `CCN(CC)CCCNC(=O)c1ccc(N2CCCCC2)c(NS(=O)(=O)c2ccc(C)cc2)c1`, the “hERG current change (%, negative = inhibition) at 10uM” value is -69.2%. For the molecule `CCc1nnc(NC(=O)CSc2nnc(-c3ccc(S(=O)(=O)N4CCCC4)cc3)n2CC)s1`, the “hERG current change (%, negative = inhibition) at 10uM” value is 8.86%. For `Cc1cc(C(=O)NCC(=O)OCC(=O)N(C(C)C)C(C)C)ccc1[N+](=O)[O-]`, the “hERG current change (%, negative = inhibition) at 10uM” value is 10.6%. Take `C=CCNC(=S)Nc1ccccc1`: the “hERG current change (%, negative = inhibition) at 10uM” value is given as -8.73%. With `COc1ccc(C(=O)NCCNc2nc3cc(C)c(C)cc3cc2C)cc1`, the “hERG current change (%, negative = inhibition) at 10uM” value is given as 7.22%.

As to `Cc1occc1-c1nnc(SCC(=O)N2CCN(c3ccccc3)CC2)n1C`, the “hERG current change (%, negative = inhibition) at 10uM” value was -27.8%. In the case of `COc1ccc(CCC(=O)N2CCN(C(=O)c3ccccc3)CC2)cc1`, the “hERG current change (%, negative = inhibition) at 10uM” value is listed as 5.76%.

Consider `Cl.Fc1ccc(C(c2nnnn2Cc2ccco2)N2CCN(C3CCCCC3)CC2)cc1` (stereo not drawn), for which the “hERG current change (%, negative = inhibition) at 10uM” value was -65.6%. The same measure for `CN(c1ccc(OCC(=O)O)cc1)S(=O)(=O)c1ccc2ccccc2c1`: 16.1%; for `N#Cc1ccc(OCC(O)CN2CCN(CC(O)COc3ccc(C#N)cc3)CC2)cc1` (stereo not drawn): -86.1%. For `C=C(C)c1cccc(C(C)(C)NC(=O)N2CCN(C/C=C/c3ccccc3)CC2)c1`, the “hERG current change (%, negative = inhibition) at 10uM” value is -62.9%. `CCCOc1ccc(N2C(=O)CC(N(CCc3ccc(OC)c(OC)c3)C(=O)c3ccccc3)C2=O)cc1` (stereo not drawn): the “hERG current change (%, negative = inhibition) at 10uM” value is reported as -74.9%. As to `CN(Cc1ccon1)C(=O)CCc1nnc(Cc2ccc(-c3ccccc3)cc2)o1`, the “hERG current change (%, negative = inhibition) at 10uM” value is recorded as -20%. `C=CCc1ccccc1OCC(O)CNC(C)C.Cl` (stereo not drawn): the “hERG current change (%, negative = inhibition) at 10uM” value was -33.3%. The same measure for `CCn1nc(C)c(/C=N/NC(=O)c2nc3nc(C)cc(C)n3n2)c1C`: 14.1%; for `COc1ccccc1NC(=O)c1cccc(S(=O)(=O)N2CCN(Cc3ccccc3)CC2)c1`: -19.6%; for `CC1CCN(S(=O)(=O)c2cccc(-c3cn4cc(Cl)ccc4n3)c2)CC1`: -5.86%. For the molecule `Cc1cccc(NC(=O)CN2CCN(C(=O)c3c(C)nn(Cc4ccccc4)c3C)CC2)c1C`, the “hERG current change (%, negative = inhibition) at 10uM” value turned out to be -20.4%. For `O=C(CCN1C(=O)COc2ccccc21)N1CCCCC1`, the “hERG current change (%, negative = inhibition) at 10uM” value is on record as -6.49%. The value for `COc1ccc(OCCCNCCc2ccccc2)cc1.O=C(O)C(=O)O` was -57%. `CO[C@@]1(NC(=O)CSCC#N)C(=O)N2C(C(=O)[O-])=C(CSc3nnnn3C)CS[C@@H]21.[Na+]`: the “hERG current change (%, negative = inhibition) at 10uM” value was 4.09%.
